# Records with an inconclusive call do not appear. Unmarked numbers belong to inactive results. Calls of active or inactive are those of the source. Calls come from the whole dose curve; as a rule, active = well fitted cell-killing curve with a large enough effect; inconclusive = small, poorly fitted or top-dose-only effect, or effect the other way; inactive = no such curve, though single readings can be large or run the other way.
# Experiment: Quantitative High-Throughput drug screen in 47 multiple myeloma cell lines against the NCATS MIPE library collection: OPM2_DSMZ cell viability assay (AID 1919872); note: nearly all actives have a fitted effect of over 30% in size
# Conditions: OPM2 myeloma viability, CellTiter-Glo ATP luminescence, 48 h; series mostly up to 45.8 µM; viability (% of DMSO): at the top concentration
# In short: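 Myeloma cell lines, 500 cells per well, exposed to MIPE 4.0 library compounds for 48 h at 37C, 5% CO2. Viability from ATP by CellTiter-Glo luminescence; normalised to DMSO (100%) and media-only (0%) wells.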
# Potency is the fitted concentration of half-maximal effect.
Structure (SMILES),Potency,viability (% of DMSO) [%]
CC[C@]1(O)C[C@@H]2CN(CCc3c([nH]c4ccccc34)[C@@](C(=O)OC)(c3cc4c(cc3OC)N(C=O)[C@@H]3C45CCN4CC=C[C@](CC)([C@H]45)[C@@H](OC(C)=O)[C@]3(O)C(=O)OC)C2)C1 (stereo partly specified),23.5 µM (active),–
O=C(NOCC(O)CO)c1cc(Br)c(F)c(F)c1Nc1ccc(I)cc1F (stereo unspecified),–,81.5
CCC(CC)[C@H](NC(C)=O)[C@@H]1[C@H](O)[C@@H](C(=O)O)C[C@@H]1N=C(N)N,–,102
CN(C)C1CCN(C(=O)c2ccc(NC(=O)Nc3nc(N4CCOCC4)nc(N4CCOCC4)n3)cc2)CC1,0.0209 µM (active),–
COc1ccc(C2CC(c3ccccc3)=NN2c2ccc(S(N)(=O)=O)cc2)cc1 (stereo unspecified),–,89.2
O=c1[nH]cnc2c1ncn2[C@H]1CC[C@@H](CO)O1,–,131
N#CC1(c2ccc(NC(=O)c3cccnc3NCc3ccncc3)cc2)CCCC1,–,87.5
N#C[C@H]1C[C@H]2C[C@@H]2N1C(=O)[C@@H](N)C12CC3CC(CC(O)(C3)C1)C2,–,99
O=c1c(-c2ccc(O)cc2)coc2cc(OC3O[C@H](CO)[C@H](O)[C@H](O)[C@H]3O)cc(O)c12 (stereo partly specified),–,93.4
CC1(C)CCC(CN2CCN(c3ccc(C(=O)NS(=O)(=O)c4ccc(NCC5CCOCC5)c([N+](=O)[O-])c4)c(Oc4cnc5[nH]ccc5c4)c3)CC2)=C(c2ccc(Cl)cc2)C1,20.9 µM (active),–
Nc1ncnc2c1ncn2[C@@H]1O[C@@H](CO)[C@H](O)[C@H]1O,–,101
CO[C@H]1C[C@@H]2CC[C@@H](C)[C@@](O)(O2)C(=O)C(=O)N2CCCC[C@@H]2C(=O)O[C@H]([C@@H](C)C[C@@H]2CC[C@H](O)[C@H](OC)C2)CC(=O)[C@H](C)C=C(C)[C@@H](O)[C@@H](OC)C(=O)[C@H](C)C[C@H](C)C=CC=CC=C1C,–,64
COc1cc2c(cc1OC)CN(CCc1ccc(NC(=O)c3cc(OC)c(OC)cc3NC(=O)c3cnc4ccccc4c3)cc1)CC2,–,96.6
CN[C@@H](C)C(=O)N[C@H]1CN(C(=O)CC(C)C)CC[C@H]2CC[C@@H](C(=O)NC(c3ccccc3)c3ccccc3)N2C1=O,–,81.3
OC[C@H]1O[C@@H](n2cnc3c2NC=NC[C@@H]3O)C[C@H]1O,–,101
Cn1c(N2CCCCS2(=O)=O)nc(C(=O)NCc2ccc(F)cc2)c(O)c1=O,–,89.7
NC(=O)c1cnc(-c2ccc(C3(N)CCC3)cc2)c(-c2ccccc2)c1,20.9 µM (active),–
CC1(C)CCC[C@@]2(C)[C@@H]1CC[C@@]1(C)OC(=O)C[C@H]21,–,110

Structure (SMILES),Potency,viability (% of DMSO) [%]
C[C@@H]1CCN(C(=O)CC#N)C[C@H]1N(C)c1ncnc2[nH]ccc12,–,97.6
COc1ncc(-c2ccc3nccc(-c4ccnnc4)c3c2)cc1NS(=O)(=O)c1ccc(F)cc1F,0.0026 µM (active),–
COCCCCC(=NOCCN)c1ccc(C(F)(F)F)cc1,16.6 µM (active),–
COc1ccc(-n2c(C)c([N+](=O)[O-])c3ccc(O)cc32)cc1,–,95
O=C(O)C(O)Cc1ccc(O)c(O)c1 (stereo unspecified),11.8 µM (active),–
CCn1cc(C(=O)O)c(=O)c2ccc(C)nc21,–,102
CCCCCCCCCCCC1=C(O)C(=O)C=C(O)C1=O,7.43 µM (active),–
CC[C@@H]1C=C(C)C[C@H](C)C[C@H](OC)[C@H]2O[C@@](O)(C(=O)C(=O)N3CCCC[C@@H]3C(=O)O[C@H](C(C)=C[C@@H]3CC[C@H](Cl)[C@H](OC)C3)[C@H](C)[C@@H](O)CC1=O)[C@H](C)C[C@H]2OC,–,77.7
CN1C[C@H]2c3ccccc3Oc3ccc(Cl)cc3[C@@H]2C1,–,100
O=C(Nc1ccccc1-c1cn2c(CN3CCNCC3)csc2n1)c1cnc2ccccc2n1,23.5 µM (active),–
Cc1ccc(C(=O)Nc2cccc(C(F)(F)F)c2)cc1Nc1nc(-c2cccnc2)nc2c1cnn2C,16.6 µM (active),–
CC1CCC(C(=O)N(c2cc(C#CC(C)(C)C)sc2C(=O)O)C2CCC(O)CC2)CC1 (stereo unspecified),–,96.4
O=C(O)CCC1CCC(c2cc(F)ccc2F)(S(=O)(=O)c2ccc(Cl)cc2)CC1 (stereo unspecified),–,104
O=C(CCc1ccc(O)cc1)c1c(O)cc(O)cc1O[C@@H]1O[C@H](CO)[C@H](O)[C@H](O)[C@H]1O,9.35 µM (active),–
CC1(C)CCC2=C(O1)c1ccccc1C(=O)C2=O,16.6 µM (active),–
Clc1ccc(COC(Cn2ccnc2)c2ccc(Cl)cc2Cl)cc1 (stereo unspecified),–,72
Cc1cccc(Nc2nc(-c3ccncc3)cs2)c1,10.5 µM (active),–
N#Cc1ccc(NC(=O)Nc2ccccc2Br)c2n[nH]nc12,–,98.9
